# Compounds with a hit are over-represented: about 4.8% of the library has one in this group of screens.
# DAX1 inh-1: inhibits human nuclear receptor DAX1. AID 504766. hit rate 0.99% among 340,000. HEK293 Gal4-DAX1 luciferase reporter, luminescence. P51843. inhibition, % at 6.75 µM;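 active means inhibition above the mean over all tested compounds plus 3 SD, cut at about 4.2% in these data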;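 further: 0% = DAX1-transfected cells with DMSO and 100% = empty-vector control cells with DMSO; inhibition shows as a rise in luminescence from relieved DAX1 repression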
# Target sequence (P51843 207-470 limits assumed): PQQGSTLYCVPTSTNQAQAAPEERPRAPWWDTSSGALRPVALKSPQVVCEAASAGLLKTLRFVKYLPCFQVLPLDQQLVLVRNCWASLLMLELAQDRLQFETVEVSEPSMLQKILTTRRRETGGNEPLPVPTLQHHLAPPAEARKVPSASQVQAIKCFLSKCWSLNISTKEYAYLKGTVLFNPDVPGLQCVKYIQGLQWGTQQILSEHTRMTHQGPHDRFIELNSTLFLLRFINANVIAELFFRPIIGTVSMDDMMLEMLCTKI
# ssDAF-12 act: activators of S. stercoralis DAF-12 nuclear receptor; HEK293 ssDAF-12/GRIP1 lit1-tk-luc reporter, luminescence; % of 3 µM dafachronic acid response; AID 652126; activation, % at 6.8 µM; hit rate 1% among 370,000;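 active means activation above the mean over all tested compounds plus 3 SD, cut at about 0.9% in these data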;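 further: 0% = DMSO-only wells and 100% = 3 µM delta7-dafachronic acid wells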
# hcDAF12 agonist: H. contortus DAF-12 activation, primary screen | HEK293 hcDAF-12 lit1-tk-luc reporter, luminescence; 0% DMSO, 100% Δ7-dafachronic acid | activation, % at 6.8 µM | hit rate 1.4% among 370,000 | AID 652067;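 active means activation above the mean of all tested compounds plus 3 SD, cut at about 5.5% in these data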;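 further: 100% = response to 3 µM Δ7-dafachronic acid high control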
# DAX1 inh-2: blocks DAX1 repression of SF-1 activated StAR promoter; HEK293T StAR-luciferase reporter, SF-1/DAX-1 repression relief; AID 652010; inhibition, % at 6.8 µM; hit rate 1.1% among 370,000;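 active means inhibition above the mean over all tested compounds plus 3 SD, cut at about 3.6% in these data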;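 further: 0% = DAX-1 cells with DMSO and 100% = cells lacking DAX-1 with DMSO; higher inhibition means more luminescence from relief of DAX-1 repression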
# hgDAF12 agonist: hgDAF-12 agonism, primary luciferase screen; activation, % at 6.8 µM; AID 687014; hit rate 1.8% among 370,000; HEK293 GAL4-hgDAF12 UAS-luciferase reporter, agonist luminescence; normalized to butyrate control;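 active means activation above a cutoff set at the mean of all screened compounds plus 3 SD, cut at about 10% in these data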;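 further: 0% = DMSO wells and 100% = sodium butyrate wells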
# SMARCA2 activ: activators of SMARCA2 function; MG213 cells, MMTV-luciferase reporter, dexamethasone, overnight; activation, % at 9.1 µM; AID 652017; hit rate 1% among 370,000; in the data active means activation above about 7.8%;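 further: 0% = vehicle wells and 100% = reference activator wells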
# LXR ag: LXR-beta agonism as hcDAF-12 counter-screen; shares compounds with hcDAF12 agonist; HEK293 Gal4-LXR tk-luc reporter, luminescence, 24 h; normalized: DMSO 0%, positive control 100%; activation, % at 6.8 µM; 3,400 tested, under 10 active; AID 743027;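 active means mean percent activation of the reporter above a cutoff set as the average over tested compounds plus their standard deviation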
# hcDAF12 conf: confirmation of H. contortus DAF-12 agonists; shares compounds with hcDAF12 agonist; HEK293 hcDAF-12 lit1-tk-luc reporter, luminescence; % of Δ7-dafachronic acid response; activation, % at 6.8 µM; hit rate 61% among 3,400;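 active means mean activation across triplicate tests above the threshold derived from the earlier primary screen, cut at about 5.5% in these data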;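 further: 0% = DMSO only wells and 100% = 3 µM Δ7-dafachronic acid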
# Active calls of the source: *; . = no result given.
SMILES,DAX1 inh-1,ssDAF-12 act,hcDAF12 agonist,DAX1 inh-2,hgDAF12 agonist,SMARCA2 activ,LXR ag,hcDAF12 conf
Oc1[nH]c2ccccc2c1N=Nc1cccc(Cl)c1,1,1.2*,8.9*,1,9,1,1,13*
Cc1cc(N2CCOCC2)n2ncc(-c3ccccc3)c2n1,-2,0,9.4*,1,3,-1,2,16*
O=C(Nc1ccccc1)c1cn(CCBr)cn1,3,1.3*,6.8*,2,9,6,1,5
CN(CCN1CCOCC1)C(=O)CC1C(=O)NCCN1Cc1ccccc1F (stereo not given),0,0,-1,1,-1,-3,.,.
Cc1ccc(NC(=O)c2ccc(NCCN)c([N+](=O)[O-])c2)cc1,-1,0,7.1*,1,2,4,0,3
CCN(CC)c1ccc(NC(=O)CSc2nnc(-c3ccc(Cl)cc3)n2Cc2ccco2)cc1,.,-2,0,-3,2,-4,.,.
COc1ccccc1C(=O)NC(=S)Nc1cccnc1Cl,-4,1.2*,8.1*,1,5,2,2,19*
Cc1ccc2nc(NC(=S)NC(=O)c3cccs3)sc2c1,2,0.9*,7.2*,1,11*,6,1,15*
CCCCn1nnnc1NCc1ccc(OC)c(OC)c1,-2,-2,8.5*,-1,0,-1,0,1
CC(=O)N1c2ccc(S(=O)(=O)N3CCC(C(=O)NCc4ccc(Cl)cc4)CC3)cc2CC1C (stereo not given),0,-1,-3,0,-2,-5,.,.
O=C(O)c1ccc(-c2noc(-c3ccccc3F)n2)cc1,-3,0,6.8*,2,8,6,2,7.0*
COc1cc(C2C(C#N)=C(N)Oc3cc(C)oc(=O)c32)cc2c1OCO2 (stereo not given),0,0,2,-1,-1,-2,.,.
C=CCn1c(O)c(N=Nc2ccccc2[N+](=O)[O-])c2ccccc21,1,1.1*,6.7*,1,5,-3,0,8.4*
O=C(CCNS(=O)(=O)c1ccc2[nH]c(=O)oc2c1)NCc1ccc(F)cc1,0,0,-1,-1,0,-1,.,.
FC(F)(F)c1nc2ccccc2c2nc3ccccc3n12,2,-1,8.3*,0,6,3,0,3
Cn1ccnc1Sc1ccc(/C=N/NC(=O)c2ccccc2O)cc1[N+](=O)[O-],0,1,9.5*,0,5,0,0,7.2*
Clc1nc(-c2ccccn2)nc2scc(-c3ccccc3)c12,1,0,12*,2,14*,4,1,6.6*
Nc1ccn([C@@H]2O[C@H](C(=O)Nc3ccc(C(=O)N4CCCCC4)cc3)[C@@H](O)[C@H]2O)c(=O)n1,.,-1,-1,0,-1,-3,.,.
O=C(COC(=O)COc1ccc(Br)cc1)NC1CCS(=O)(=O)C1 (stereo not given),3,-1,-1,1,0,0,.,.
CCN1C(Nc2ccccc2)=NC[C@@H]1CC(C)C,2,-1,-1,0,0,1,.,.
CCCC(C(=O)Nc1ccc(S(=O)(=O)N2CCOCC2)cc1)c1ccccc1 (stereo not given),0,-1,0,0,2,-3,.,.
C=CCNc1nc(-c2ccc(OC)cc2OC)cs1,3,0,8.1*,3,11*,5,1,8.0*
COc1ccc(NC(=O)c2nc(S(=O)(=O)Cc3cccc(C)c3)ncc2Cl)c(OC)c1,0,-1,-1,0,0,5,.,.
O=C(O)c1ccc(N=Nc2c(O)ccc3ncccc23)cc1,0,1,6.6*,3,12*,5,1,10*
COc1ccc(NC(=O)c2ccco2)cn1,1,-1,-1,0,2,-1,.,.
SMILES,DAX1 inh-1,ssDAF-12 act,hcDAF12 agonist,DAX1 inh-2,hgDAF12 agonist,SMARCA2 activ,LXR ag,hcDAF12 conf
COc1ccc2oc(C(=O)NN3C(C)CCCC3C)c(C)c2c1 (stereo not given),0,-2,-1,1,-4,-2,.,.
Cc1ccc(NC(=S)Nc2ccc(-c3nnc4n3CCCCC4)cc2)cc1C,.,-2,-1,0,-3,-4,.,.
c1nc(NCC2CCCCO2)c2cc(-c3ccc4c(c3)OCO4)ccc2n1 (stereo not given),.,-1,6.9*,.,-1,.,0,2
COc1cccc(C2c3[nH]c4ccccc4c3C[C@H]3C(=O)N(c4ccccc4C(=O)N4CCCC4C(=O)O)C(=O)N23)c1 (stereo not given in full),1,0,12*,0,4,1,0,4
CC(=O)c1c(C)nc(-c2ccc(Cl)cc2)nc1N=CN(C)C,4,1.0*,8.6*,3,7,7,1,8.6*
O=C(NC(=S)Nc1nc2c(s1)CSc1ccccc1-2)c1ccccc1,1,0,7.1*,0,5,-2,0,7.6*
Cc1nn(-c2ccccc2)c2c1C1(C(=O)N(C)c3ccccc31)N(c1ccccc1)C(=O)N2 (stereo not given),-2,0,6.6*,2,3,-2,0,4
CC(=O)Nc1cccc2ccc(O)cc12,-1,-1,6.7*,2,-1,-5,0,3
CCc1ccc(OCCCC(=O)Nc2ccc(N3CCCCC3)cc2)cc1,-1,-1,0,0,1,-1,.,.
CCCCc1ccc(NC(=O)CC(C)(C)C)cc1,-1,0,7.0*,2,13*,3,0,4
CCOC(=O)c1c[nH]n2c(=O)cc(C)nc12,.,-1,-2,0,2,-3,.,.
NC(=O)c1sc2cc(C(F)(F)F)cnc2c1-c1cccs1,0,0,-1,0,-2,-1,.,.
O=C(COc1ccc2c3c(c(=O)oc2c1)CCC3)N[C@@H](CSCc1ccccc1)C(=O)O,0,-1,3,0,2,1,.,.
O=C1/C(=C/Nc2cccc([N+](=O)[O-])c2)CCc2ccccc21,4,0,8.1*,2,16*,3,1,5.8*
CCOc1ccc(S(=O)(=O)NNC(=S)Nc2ccc(Br)cc2)cc1,2,-2,-3,0,3,0,.,.
COCC(=O)N1CCC(Oc2ccc(C(=O)N3CCCCCC3)cc2)CC1,-1,0,-2,0,1,1,.,.
COc1ccccc1Cc1c(-c2ccc(OC)c(OC)c2)nc2c3ccccc3ccn12,.,-1,3,-3,-1,-4,.,.
CC(C)(C)c1cc(/C=C2\NC(=O)NC2=O)cc(C(C)(C)C)c1O,-1,-1,-2,0,1,1,.,.
CC1(c2ccc(OC(F)F)cc2)NC(=O)N(CC(=O)Nc2ccccc2)C1=O (stereo not given),0,0,1,1,2,-2,.,.
Cc1onc(-c2c(Cl)cccc2Cl)c1NC(=O)N1CCSCC1,4.2*,1.8*,8.0*,4,11*,7,0,0

# Assay outcomes: PubChem BioAssay, The Scripps Research Institute Molecular Screening Center
